Out of some 150,000 compounds screened, about 540 (0.36%) showed an effect of 50% or more. The sample as a whole holds a higher share of strong results than the screen did.

This assay has as its system Plasmodium falciparum. Briefly: Primary screen in NF54 nanoGlo assay, in single point, at 2uM, 72h; a lower Z score goes with more inhibition. It counts as functional, Erythrocyte. The settings on record: timepoint 72 hour.
In general, % Inhibition refers to the change of the read-out against control, counted positive when it falls. Consider `COc1cccc(CNS(=O)(=O)c2cc(-c3c(C)nn4c3NC(=O)CCC4=O)ccc2OC)c1`, for which the “% Inhibition” value is 2% and the Z score is -0.21.

`COc1ccc(C(=O)N(C(=O)c2ccc(OC)cc2)c2c3c(nc4ccccc24)CCCC3)cc1`: the “% Inhibition” value came to 69% and the Z score is reported as -5.66.

For `CCOC(=O)c1nsc(Cl)c1Cl`, the “% Inhibition” value is on record as 4% and the Z score is given as -0.44.

`Cc1n[nH]c(C)c1CCCNC(=O)[C@@H]1Cc2ccccc2CN1C`: the “% Inhibition” value was -7% and the Z score is 1.24.

As to `O=C(Cn1nnc2ccccc21)N(Cc1nc(-c2ccccc2)cs1)C1(C(=O)Nc2ccc3c(c2)OCO3)CCCC1`, the “% Inhibition” value came out at -7% and the Z score is given as 0.77.

On to `O=C1COc2ccccc2N1Cc1nc(-c2ccc(N3CCOCC3)cc2)no1`, for which the “% Inhibition” value stood at -19% and the Z score is 2.51.

Turning to `CC(NCc1ccc(Br)c2cccnc12)C1CCOC1` (centres undefined), the “% Inhibition” value was -5% and the Z score is 0.52.

Consider `O=S(=O)(c1cccs1)N1CC[C@H](n2ccnn2)C1`, for which the “% Inhibition” value is given as -9% and the Z score is listed as 1.54.

Regarding `CCCC(C)NC(=O)C(C)NC1CCN(C(C)=O)CC1CC` (centres undefined), the “% Inhibition” value came out at -2% and the Z score is recorded as 0.22.

Turning to `CCOC(=O)c1cn(CC2CCCCC2)c2nc(C)ccc2c1=O`, the “% Inhibition” value is 23% and the Z score is recorded as -2.66.

Take `CC(C)N1CC[C@H](NCCc2ccccc2)C1`: the “% Inhibition” value was determined as -6% and the Z score is recorded as 0.77.

For the compound `CCOC(=O)NCCC(=O)NCCC[C@H]1CCCCO1`, the “% Inhibition” value was -4% and the Z score stood at 0.49.

In the case of `NC(=O)C1CCN(C(=O)Cc2ccc(-c3ccccc3)cc2)CC1`, the “% Inhibition” value is -4% and the Z score came out at 0.36.

Regarding `Cc1cccc(CN2CCN(C(=O)c3cc(C)nc(N)n3)[C@@H](C)C2=O)c1`, the “% Inhibition” value is -2% and the Z score is on record as 0.2.

Turning to `CCOC1CC(NC(C)C(=O)N(C)Cc2cccc(F)c2)C12CCCC2` (centres undefined), the “% Inhibition” value is reported as 4% and the Z score is recorded as -0.62.

As for `Fc1ccc(COc2cccc(CNCCN3CCOCC3)c2)cc1`, the “% Inhibition” value was 33% and the Z score worked out at 1.13.

As to `COc1ccc(CN2C[C@H]3CC[C@@H](C2)N(CC=C(C)C)C3)cc1CN(C)C`, the “% Inhibition” value is reported as -17% and the Z score is listed as 1.87.

On to `CNC(=O)c1ccc(OC)c(-c2ccc(NCCN3CCOCC3)nc2)c1`, for which the “% Inhibition” value was -7% and the Z score stood at 1.05.

On to `Brc1ccc(-c2nc(Cn3ccnn3)co2)cc1`, for which the “% Inhibition” value is -11% and the Z score turned out to be 1.68.

For the compound `O=C(CCc1ccc(Cl)c(F)c1)N1CC(N2CCc3ccccc3C2)C1`, the “% Inhibition” value is -9% and the Z score is reported as 1.44.

For the compound `CN1CCC(N(C)CC(NCC2CCC=CO2)c2ccccc2)CC1` (centres undefined), the “% Inhibition” value is listed as -4% and the Z score was found to be 0.49.

With `COc1ccc(-c2cc(C(F)(F)F)nc(-n3nc(-c4cccc(OC)c4)c(Cl)c3-c3cccc(OC)c3)n2)cc1`, the “% Inhibition” value is reported as 91% and the Z score was -10.21.

As to `Cc1ccc(N2C(=O)C[C@]3(CC3(c3ccccc3)c3ccccc3)C2=O)cc1`, the “% Inhibition” value was 73% and the Z score was -0.64.

`CC(C)(C)OC(=O)N1CC2CC1C2C(=O)NCC1CCCO1` (centres undefined): the “% Inhibition” value is reported as 14% and the Z score is -1.67.

As to `Cc1ccn2c(C(=O)NCc3cc(F)ccc3C)nnc2n1`, the “% Inhibition” value came to -17% and the Z score is on record as 3.23.

For `CC(NCC(O)COc1ccc2c(c1)OCO2)c1ccccc1` (centres undefined), the “% Inhibition” value was -9% and the Z score was 1.69.

With `c1ccc2c[n+](Cc3ccc4ccccc4n3)ccc2c1`, the “% Inhibition” value was found to be 59% and the Z score was -7.39.

Turning to `Cc1nccn1C[C@H]1CCCN(C(=O)Cn2cccn2)C1`, the “% Inhibition” value is listed as -3% and the Z score was 0.6.

For `CC(=O)N[C@H]1C[C@@H](c2cc(NCCCc3cccnc3)nc(C)n2)C1`, the “% Inhibition” value is recorded as -15% and the Z score is 2.91.

`Cc1cnccc1NCCNCc1cccc(O)c1Cl`: the “% Inhibition” value worked out at 88% and the Z score was -13.09.

In the case of `CCN(CC(=O)N1CCCNC(=O)[C@@H]1C)c1ccccc1`, the “% Inhibition” value was -10% and the Z score is 1.27.

With `c1cnc(NCc2cnc(N3CCCC3)s2)cn1`, the “% Inhibition” value was -3% and the Z score is on record as 0.38.

Turning to `Cc1ncsc1Cn1ccn2nc(C(F)(F)F)cc2c1=O`, the “% Inhibition” value came out at 15% and the Z score is -1.93.

With `Clc1ccc(Cn2cc(CNCCCn3ccnc3)c3ccccc32)c(Cl)c1`, the “% Inhibition” value is on record as 98% and the Z score is -10.9.

With `COc1cc(CNCCCN2CCOCC2)ccc1OCc1ccc(Cl)cc1`, the “% Inhibition” value was determined as 50% and the Z score is reported as -4.4.

For the compound `Cc1cc(C)nc(NC[C@H]2CCCO2)n1`, the “% Inhibition” value stood at -5% and the Z score is recorded as 0.64.

`O=C(COc1ccc(Br)cc1F)N[C@@H](C(=O)O)c1ccc(F)c(F)c1`: the “% Inhibition” value is given as -17% and the Z score is given as 2.1.

Take `C[N+]1(CCCC(=O)c2ccc3c(c2)OCCO3)CCC(c2ccccc2)C1` (centres undefined): the “% Inhibition” value is reported as 73% and the Z score is given as -8.3.

`CC(C)Oc1ccccc1[C@H]1Nc2ccccc2C(c2ccccc2)(c2ccccc2)O1`: the “% Inhibition” value is recorded as -1% and the Z score is recorded as 0.21.

As to `Cc1cn2nc(C(=O)NCCc3ccccc3)cc2c(=O)[nH]1`, the “% Inhibition” value is 3% and the Z score is reported as -0.45.

On to `O=C(Nc1cccc(Cl)c1)Nc1nnc2cccc(Cl)n12`, for which the “% Inhibition” value was determined as -18% and the Z score is 2.03.

`COc1ccc(-c2cn3cc(-c4ccccc4)c4c3n2CCCC4)cc1`: the “% Inhibition” value worked out at -8% and the Z score is 1.46.

The values are drawn from ChEMBL document CHEMBL4888484, “Replenishing the malaria drug discovery pipeline: Screening and hit evaluation of the MMV Hit Generation Library 1 (HGL1) against asexual blood stage Plasmodium falciparum ,using a nano luciferase reporter read-out” (2022).
